# Results filed as inconclusive are left out. Active and inactive are the calls of the source. Calls follow the shape of the dose curve; as a rule, active = well fitted curve in the direction sought with a large enough effect; inconclusive = small, poorly fitted or top-dose-only effect, or another doubt; inactive = no such curve, though single readings can be large or run the other way. Peptide text beside a SMILES is read from it. * marks the point of attachment. Hexanoyl = CCCCCC(=O)*
# Experiment: qHTS for activators of dead-cell proteases activity screened against the NCATS CANVASS Library (AID 1347392);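 also: luminescence from protease leaking out of membrane-damaged cells cleaving impermeant substrate; 0% is about no effect; rising signal means more cytotoxicity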
# Conditions: HepG2 cytotoxicity, dead-cell protease luminescence, 5 h; series mostly up to 46.1 µM; activation (cytotoxicity): at the top concentration
# How it was run: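 HepG2 cells (2000/well) attached 18 h at 37C, then exposed 5 h to compounds (11-point qHTS). Dead-cell protease activity read as luminescence from cell-impermeant AAF-aminoluciferin substrate after 15 min at room temperature.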
row,SMILES,activation (cytotoxicity)
1,CN1CC[C@]23c4ccccc4N[C@H]1[C@]21CCN(C)[C@H]3Nc2ccccc21,1.27% (inactive)
2,C/C=C1/C2=CCCN3C(=O)O[C@H]([C@H]1O)[C@H]23,-0.406% (inactive)
3,O=C1CC(c2ccc(O)cc2)Oc2ccccc21 (stereo not given),-17.5% (inactive)
4,COc1c(O)cc(O)c2c(=O)cc(-c3ccccc3)oc12,-2.13% (inactive)
5,COC1C(C)OC(OCC23C[C@@H]4[C@H](C)CC[C@H]4C4(C=O)CC2C=C(C(C)C)C34C(=O)O)[C@@H](O)[C@H]1O (stereo not given in full),-1.04% (inactive)
6,CN1CC[C@@]2([C@@]34CCN(C)[C@@H]3Nc3ccccc34)c3ccccc3N[C@@H]12,0.242% (inactive)
7,COc1ccc(-c2oc3cc(OC)cc(OC)c3c(=O)c2O)cc1,2.81% (inactive)
8,Cc1cc(O)cc2c1C(=O)c1c(O)cc(O)cc1C2=O,1.24% (inactive)
9,C=C[C@]1(C)CC[C@@H]([C@H](C)C(=O)CC=C(C)C)O1,-0.763% (inactive)
10,CC[C@@H]1C[C@@]2(CC)OC(=O)[C@@]3(CC)[C@H](CC)[C@@H]1[C@@H]23,5% (inactive)
11,[C-]#[N+][C@@]12C(=O)[C@@H]3[C@@H](O[C@@]4(C(=O)N(C)c5cccc1c54)C3(C)C)C(=O)[C@@]2(C)C=C,4.75% (inactive)
12,COC(=O)c1cccc2oc(-c3cccc4oc(-c5c(C)cccc5O)nc34)nc12,2.74% (inactive)
13,C[C@@]12CCC[C@@](C)(C(=O)OP(=O)(O)OC[C@H]3O[C@@H](n4cnc5c(N)ncnc54)[C@H](O)[C@@H]3O)[C@H]1C[C@@H](O)[C@@]13C[C@@H](CC[C@@H]21)[C@](C)(O)C3,0.587% (inactive)
14,CCC(C)=C1OC(=O)[C@H](C)[C@H](O)[C@H](Cc2cccnc2)NC(=O)C(NC(=O)c2ncccc2O)C(C)OC1=O (stereo not given in full),-1.77% (inactive)
15,C[C@@]12CCC[C@@](C)(C(=O)O)[C@H]1CC[C@@]13C[C@@H](CC[C@H]12)[C@](C)(O)C3,1.07% (inactive)
16,O=C1OC(CCO)c2cccc(O)c21 (stereo not given),1.87% (inactive)
17,C=C1C[C@]23C=CC(=O)[C@@](C)(CCCC(C)C(=O)N[C@@H](CO)C(=O)O)[C@@H]2C[C@@H]1CC3 (stereo not given in full),2.13% (inactive)
18,COc1cc2ccc(=O)oc2c(O)c1O[C@@H]1O[C@H](CO)[C@@H](O)[C@H](O)[C@H]1O,-1.05% [at 27.5 µM] (inactive)

row,SMILES,activation (cytotoxicity)
1,C/C(=C\[C@@H](C)CC/C=C/CC/C=C/C(=O)O)[C@@H](O)[C@H](C)C(=O)CCCC1CC(=O)NC(=O)C1,-1.25% (inactive)
2,CO[C@@H](C[C@@H](C)[C@@H](O)/C=C/C=C/CNC(=O)C(C)(C)[C@H](O)\C(C)=C/C=C\C=C\Cc1cnco1)[C@]1(O)[C@@H](C)C(=O)N(C)[C@@]12COC2=O,-0.803% (inactive)
3,O=C1CC(c2ccc(O)cc2)Oc2cc(O)cc(O)c21 (stereo not given),-7.26% (inactive)
4,O=C1CC(c2ccc(O)cc2)Oc2cc(O)ccc21 (stereo not given),-16% (inactive)
5,CN1CC[C@@]23c4ccccc4N[C@@H]1[C@@]21CCN(C)[C@@H]3Nc2ccccc21,2.67% (inactive)
6,C[C@@]12CCC[C@@](C)(C(=O)O)[C@H]1C[C@@H](O)[C@@]13C[C@@H](CC[C@@H]21)[C@](C)(O)C3,-0.261% (inactive)
7,O=Cc1ccc2n1C[C@]1(OC2)O[C@H](CO)[C@@H](O)[C@@H]1O,2% (inactive)
8,C=C[C@@]1(C)CC[C@@H]([C@H](C)C(C)=O)O1,0.908% (inactive)
9,C/C=C(/CO)C(=O)O[C@@H]1[C@H](O)[C@@H](C(=O)OC)O[C@@H]2C[C@H]3OC(n4cnc5c(N)ncnc54)[C@H](OC)[C@H]3O[C@@]12O (stereo not given in full),-0.337% (inactive)
10,C/C=C/[C@H]1[C@H]2C(=O)c3c(O)c(C)c(O)c(C)c3[C@]1(C(=O)O)C(=O)C=C2C,2.12% (inactive)
11,C[C@@]12C[C@@H](C[C@@H]3C(=O)O[C@@H](c4ccoc4)[C@H](OC(=O)c4ccccc4)[C@@H]31)OC2=O,-3.43% (inactive)
12,C=C1CCC2C(C)(C(=O)O)CCC(CC/C(C)=C/C(=O)NC(CCC(N)=O)C(=O)O)[C@@]2(C)C1 (stereo not given in full),2.1% (inactive)
13,C=C1[C@@]2(C)CC3C4(C)CCC(O)C(C)(C)C4CCC3(C)[C@]1(C(=O)OC)C(=O)C(C)(O)C2=O (stereo not given in full),1.94% (inactive)
14,CC(C)=CCC[C@]1(C)[C@H]2CC(=O)[C@@]3(CO3)[C@@H]1C2,1.4% (inactive)
15,CCCCCC(=O)N[C@@H](CC(C)C)C(=O)N[C@H](C=O)CCC(=O)O (Hexanoyl-Leu-Glu-aldehyde),0.635% (inactive)
16,COc1ccc([C@@H]2c3cc4c(cc3C(=O)C(C)C2C)OCO4)cc1OC (stereo not given in full),0.342% (inactive)
17,CC1(C)CC[C@]2(CO)CC[C@]3(C)C(=CCC4[C@@]5(C)CC[C@H](O)C(C)(C)C5CC[C@]43C)C2C1 (stereo not given in full),-0.639% (inactive)
